Common to all, as to experiment: DAPPL (digital affinity profiling via proximity ligation, sequencing); 10 mM Tris-HCl pH 7.5, 50 mM NaCl, 1 mM DTT, 4% glycerol, room temperature, 30 min; GST-TFs on glutathione beads, 16-mer random dsDNA library, 0.1% formaldehyde crosslink after washing; high values mean tight binding
Holding throughout (conditions): protein: recombinant; tags: N-terminal GST; dsDNA, one strand shown

One test deals with T1, ERG (Homo sapiens, UniProt P11308 1-479).
T1 sequence: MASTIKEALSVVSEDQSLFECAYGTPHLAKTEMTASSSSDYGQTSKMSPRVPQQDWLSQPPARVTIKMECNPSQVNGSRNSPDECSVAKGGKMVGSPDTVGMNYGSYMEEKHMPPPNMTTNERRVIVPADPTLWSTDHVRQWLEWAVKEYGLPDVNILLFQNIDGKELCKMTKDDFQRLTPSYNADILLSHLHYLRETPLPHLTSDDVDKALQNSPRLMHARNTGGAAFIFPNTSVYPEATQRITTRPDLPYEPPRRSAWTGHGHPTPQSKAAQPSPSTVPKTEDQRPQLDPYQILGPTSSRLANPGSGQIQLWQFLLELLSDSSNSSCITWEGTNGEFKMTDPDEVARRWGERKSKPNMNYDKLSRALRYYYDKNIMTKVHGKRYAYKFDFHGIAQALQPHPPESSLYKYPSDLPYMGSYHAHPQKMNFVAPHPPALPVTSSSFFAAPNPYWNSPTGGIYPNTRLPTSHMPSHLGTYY
Summed up: (§1)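 Each value of binding signal is a hexamer's read frequency for a factor divided by the same hexamer's frequency in the tag-only sample. Barcoded, bead-captured GST fusions of human transcription factors made in yeast were pooled with that sample and incubated with 200 nmole of a random double-stranded 16-mer DNA library in Tris/NaCl/DTT/glycerol buffer at room temperature for 30 min. Washing, 0.1% formaldehyde crosslinking, proximity ligation, PCR and Illumina NextSeq500 sequencing followed.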

For the next test, the target named is SPIB (Homo sapiens, UniProt Q01892 1-262). Summed up: as §1
SPIB, sequence (Q01892 whole entry): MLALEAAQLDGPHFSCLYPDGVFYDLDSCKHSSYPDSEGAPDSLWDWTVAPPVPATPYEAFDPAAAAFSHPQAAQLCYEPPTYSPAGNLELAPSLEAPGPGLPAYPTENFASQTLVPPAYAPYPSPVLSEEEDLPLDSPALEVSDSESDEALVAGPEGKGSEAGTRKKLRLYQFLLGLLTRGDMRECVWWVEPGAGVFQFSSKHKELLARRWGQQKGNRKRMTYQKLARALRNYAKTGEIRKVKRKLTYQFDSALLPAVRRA
Another test has as its target ETV5 (Homo sapiens, UniProt P41161 1-510). Summed up:
as §1

For the next test, the target named is T2, SPIC (Homo sapiens, UniProt Q8N5J4 1-248).
T2 sequence: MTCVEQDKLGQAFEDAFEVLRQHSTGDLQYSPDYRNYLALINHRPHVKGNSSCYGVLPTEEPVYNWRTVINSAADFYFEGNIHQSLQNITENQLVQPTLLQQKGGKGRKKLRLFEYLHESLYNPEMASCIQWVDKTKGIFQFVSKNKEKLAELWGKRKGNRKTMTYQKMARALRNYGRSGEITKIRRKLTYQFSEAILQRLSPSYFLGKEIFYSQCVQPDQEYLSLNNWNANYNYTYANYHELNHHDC
Summed up:
as §1

A further test concerns the target T3, SPDEF (Homo sapiens, UniProt O95238 1-335).
T3 sequence: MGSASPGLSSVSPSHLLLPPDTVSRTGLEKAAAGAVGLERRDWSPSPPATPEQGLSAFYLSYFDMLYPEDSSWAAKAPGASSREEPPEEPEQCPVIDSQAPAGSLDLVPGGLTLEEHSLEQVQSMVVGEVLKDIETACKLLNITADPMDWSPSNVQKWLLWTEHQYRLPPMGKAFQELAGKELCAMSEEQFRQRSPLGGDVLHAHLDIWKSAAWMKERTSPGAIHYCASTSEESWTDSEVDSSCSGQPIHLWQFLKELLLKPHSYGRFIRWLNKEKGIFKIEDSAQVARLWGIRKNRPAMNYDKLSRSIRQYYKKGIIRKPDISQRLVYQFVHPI
Summed up:
as §1

A further test deals with T4, ETV3 (Homo sapiens, UniProt P41162-2 1-143).
T4 sequence: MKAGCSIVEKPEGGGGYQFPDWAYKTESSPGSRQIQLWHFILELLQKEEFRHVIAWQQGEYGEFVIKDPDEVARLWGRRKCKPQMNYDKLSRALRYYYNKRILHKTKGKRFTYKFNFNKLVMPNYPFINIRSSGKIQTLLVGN
Summed up: as §1

In another test the target is T5, ELK1 (Homo sapiens, UniProt P19419 1-428).
T5 sequence: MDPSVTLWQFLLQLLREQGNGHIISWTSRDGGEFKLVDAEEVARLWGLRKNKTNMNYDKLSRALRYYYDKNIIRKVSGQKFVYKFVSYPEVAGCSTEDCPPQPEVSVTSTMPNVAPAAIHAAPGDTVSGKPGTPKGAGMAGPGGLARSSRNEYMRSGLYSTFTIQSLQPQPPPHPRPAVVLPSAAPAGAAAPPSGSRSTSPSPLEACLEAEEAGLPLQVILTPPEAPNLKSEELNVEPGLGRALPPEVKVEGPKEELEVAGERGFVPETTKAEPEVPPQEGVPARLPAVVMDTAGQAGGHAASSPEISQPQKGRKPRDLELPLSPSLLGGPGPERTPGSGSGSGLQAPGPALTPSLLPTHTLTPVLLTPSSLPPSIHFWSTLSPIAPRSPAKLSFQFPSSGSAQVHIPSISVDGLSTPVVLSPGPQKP
Summed up: as §1

The target in another test is T6, GABPA (Homo sapiens, UniProt Q06546 1-454).
T6 sequence: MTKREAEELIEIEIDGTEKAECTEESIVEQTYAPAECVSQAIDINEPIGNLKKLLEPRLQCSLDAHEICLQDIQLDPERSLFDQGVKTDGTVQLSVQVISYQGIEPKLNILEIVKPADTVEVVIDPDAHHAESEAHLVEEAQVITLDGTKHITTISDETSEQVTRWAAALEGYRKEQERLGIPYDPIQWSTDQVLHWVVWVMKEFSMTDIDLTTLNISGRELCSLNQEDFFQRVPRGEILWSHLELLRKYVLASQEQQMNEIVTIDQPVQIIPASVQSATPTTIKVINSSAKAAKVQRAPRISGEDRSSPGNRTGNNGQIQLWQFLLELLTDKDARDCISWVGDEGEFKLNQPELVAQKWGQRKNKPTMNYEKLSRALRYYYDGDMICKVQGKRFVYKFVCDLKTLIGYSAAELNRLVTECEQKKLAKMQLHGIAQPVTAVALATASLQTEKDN
Summed up:
as §1

For a further test, the target named is T7, ELF3 (Homo sapiens, UniProt P78545 1-371).
T7 sequence: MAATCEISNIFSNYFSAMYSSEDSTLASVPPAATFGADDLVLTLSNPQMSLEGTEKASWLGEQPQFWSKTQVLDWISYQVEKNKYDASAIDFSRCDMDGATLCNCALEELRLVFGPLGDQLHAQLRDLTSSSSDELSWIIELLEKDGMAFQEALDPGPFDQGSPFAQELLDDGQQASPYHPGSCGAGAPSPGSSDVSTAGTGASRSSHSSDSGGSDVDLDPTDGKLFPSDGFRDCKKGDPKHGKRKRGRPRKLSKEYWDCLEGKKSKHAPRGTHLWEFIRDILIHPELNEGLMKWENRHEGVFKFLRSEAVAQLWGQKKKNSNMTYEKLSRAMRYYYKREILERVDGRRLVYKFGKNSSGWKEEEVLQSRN
Summed up: as §1

The target in the next test is ETV1 (Homo sapiens, UniProt P50549 1-477). Summed up: as §1
ETV1, sequence (P50549 whole entry): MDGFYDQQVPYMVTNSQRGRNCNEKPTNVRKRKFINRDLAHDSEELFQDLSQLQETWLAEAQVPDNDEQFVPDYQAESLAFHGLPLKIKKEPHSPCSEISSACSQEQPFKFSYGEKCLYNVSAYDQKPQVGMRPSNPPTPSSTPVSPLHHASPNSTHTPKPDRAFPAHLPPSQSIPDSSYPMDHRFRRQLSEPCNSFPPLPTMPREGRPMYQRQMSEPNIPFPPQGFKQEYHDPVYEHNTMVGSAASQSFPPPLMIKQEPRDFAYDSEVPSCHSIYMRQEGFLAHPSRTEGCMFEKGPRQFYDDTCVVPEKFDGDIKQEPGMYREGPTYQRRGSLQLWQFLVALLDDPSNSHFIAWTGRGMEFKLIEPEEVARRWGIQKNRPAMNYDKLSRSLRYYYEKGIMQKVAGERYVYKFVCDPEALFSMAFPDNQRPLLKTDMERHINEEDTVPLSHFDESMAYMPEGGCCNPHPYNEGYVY
A further test addresses T8, ETV3L (Homo sapiens, UniProt Q6ZN32 1-361).
T8 sequence: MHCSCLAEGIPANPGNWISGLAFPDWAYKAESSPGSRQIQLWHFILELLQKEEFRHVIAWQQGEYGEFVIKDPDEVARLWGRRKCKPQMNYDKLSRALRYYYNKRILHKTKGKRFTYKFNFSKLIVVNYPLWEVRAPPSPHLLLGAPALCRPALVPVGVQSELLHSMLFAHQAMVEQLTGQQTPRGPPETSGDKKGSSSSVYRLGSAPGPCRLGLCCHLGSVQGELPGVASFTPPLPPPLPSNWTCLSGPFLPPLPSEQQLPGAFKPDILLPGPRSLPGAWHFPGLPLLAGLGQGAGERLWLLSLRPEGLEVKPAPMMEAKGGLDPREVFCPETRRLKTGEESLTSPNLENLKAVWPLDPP
Summed up:
as §1

The next test deals with SPI1 (Homo sapiens, UniProt P17947 1-270). Summed up:
as §1

The next test deals with ELF4 (Homo sapiens, UniProt Q99607 1-663). Summed up: as §1
ELF4, sequence (Q99607 whole entry): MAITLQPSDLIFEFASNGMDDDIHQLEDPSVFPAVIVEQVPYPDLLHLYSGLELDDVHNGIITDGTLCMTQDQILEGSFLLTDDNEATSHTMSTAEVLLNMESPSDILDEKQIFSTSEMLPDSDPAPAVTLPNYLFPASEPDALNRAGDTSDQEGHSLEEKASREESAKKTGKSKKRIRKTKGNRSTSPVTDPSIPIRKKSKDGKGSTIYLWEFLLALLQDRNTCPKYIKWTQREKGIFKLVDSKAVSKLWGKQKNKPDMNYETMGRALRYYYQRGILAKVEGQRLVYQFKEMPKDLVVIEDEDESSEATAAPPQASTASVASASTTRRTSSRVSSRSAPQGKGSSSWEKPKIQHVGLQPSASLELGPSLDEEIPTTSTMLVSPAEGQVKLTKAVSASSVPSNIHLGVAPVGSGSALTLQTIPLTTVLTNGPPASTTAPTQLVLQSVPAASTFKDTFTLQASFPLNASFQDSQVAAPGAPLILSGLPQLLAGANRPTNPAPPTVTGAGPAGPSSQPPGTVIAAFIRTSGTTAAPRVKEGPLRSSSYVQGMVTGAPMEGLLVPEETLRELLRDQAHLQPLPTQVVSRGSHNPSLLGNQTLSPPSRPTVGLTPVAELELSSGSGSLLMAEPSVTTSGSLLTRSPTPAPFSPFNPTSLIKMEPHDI
Another test has as its target T9, ELK4 (Homo sapiens, UniProt P28324-2 1-405).
T9 sequence: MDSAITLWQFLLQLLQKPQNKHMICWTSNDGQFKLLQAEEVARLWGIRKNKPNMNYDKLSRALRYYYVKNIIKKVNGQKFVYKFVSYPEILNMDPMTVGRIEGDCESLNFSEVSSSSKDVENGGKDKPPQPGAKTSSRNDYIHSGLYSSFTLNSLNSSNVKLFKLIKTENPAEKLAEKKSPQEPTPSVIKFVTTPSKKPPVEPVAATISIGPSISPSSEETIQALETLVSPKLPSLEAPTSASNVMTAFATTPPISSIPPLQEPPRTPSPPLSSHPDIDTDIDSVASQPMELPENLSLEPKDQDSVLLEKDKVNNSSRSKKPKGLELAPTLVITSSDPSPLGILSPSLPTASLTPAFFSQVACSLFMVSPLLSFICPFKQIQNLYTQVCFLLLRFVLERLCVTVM
Summed up:
as §1

The target in a further test is T10, ETV7 (Homo sapiens, UniProt Q9Y603 1-341).
T10 sequence: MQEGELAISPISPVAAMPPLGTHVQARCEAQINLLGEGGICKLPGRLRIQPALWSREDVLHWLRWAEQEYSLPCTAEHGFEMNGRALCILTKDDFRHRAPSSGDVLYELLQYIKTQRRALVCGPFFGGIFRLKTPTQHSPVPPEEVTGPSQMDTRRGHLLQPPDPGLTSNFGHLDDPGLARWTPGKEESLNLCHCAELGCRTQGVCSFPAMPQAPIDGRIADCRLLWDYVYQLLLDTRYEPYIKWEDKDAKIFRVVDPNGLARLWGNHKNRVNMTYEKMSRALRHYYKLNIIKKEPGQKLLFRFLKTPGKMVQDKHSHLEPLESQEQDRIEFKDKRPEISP
Summed up: as §1

The next test concerns the target ETV6 (Homo sapiens, UniProt P41212 1-452). Summed up: as §1

ETV5, sequence (P41161 whole entry): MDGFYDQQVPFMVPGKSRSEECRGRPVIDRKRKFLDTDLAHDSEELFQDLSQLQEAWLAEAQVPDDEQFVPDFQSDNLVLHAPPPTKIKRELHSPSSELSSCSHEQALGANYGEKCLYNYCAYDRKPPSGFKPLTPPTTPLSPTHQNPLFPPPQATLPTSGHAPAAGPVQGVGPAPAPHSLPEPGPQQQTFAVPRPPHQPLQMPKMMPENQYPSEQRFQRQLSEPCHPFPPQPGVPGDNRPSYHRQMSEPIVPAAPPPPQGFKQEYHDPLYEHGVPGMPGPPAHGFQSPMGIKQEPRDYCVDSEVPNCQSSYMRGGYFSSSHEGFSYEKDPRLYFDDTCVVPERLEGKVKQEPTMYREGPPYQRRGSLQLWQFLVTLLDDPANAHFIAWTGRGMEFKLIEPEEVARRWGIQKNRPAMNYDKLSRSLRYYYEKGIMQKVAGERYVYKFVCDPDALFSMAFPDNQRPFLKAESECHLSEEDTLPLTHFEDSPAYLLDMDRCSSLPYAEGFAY
ETV6, sequence (P41212 whole entry): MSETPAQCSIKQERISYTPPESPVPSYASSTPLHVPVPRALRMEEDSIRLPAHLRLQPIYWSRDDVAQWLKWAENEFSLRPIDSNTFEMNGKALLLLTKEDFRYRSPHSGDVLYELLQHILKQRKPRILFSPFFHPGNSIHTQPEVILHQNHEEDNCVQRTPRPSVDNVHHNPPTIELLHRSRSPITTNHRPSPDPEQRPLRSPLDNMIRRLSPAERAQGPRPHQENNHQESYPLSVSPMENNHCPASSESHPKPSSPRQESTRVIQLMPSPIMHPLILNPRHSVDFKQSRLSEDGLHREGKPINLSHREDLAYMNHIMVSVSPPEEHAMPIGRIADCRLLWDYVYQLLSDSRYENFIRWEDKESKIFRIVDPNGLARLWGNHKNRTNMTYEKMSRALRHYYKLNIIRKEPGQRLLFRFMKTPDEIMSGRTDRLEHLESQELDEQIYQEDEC

For ATCCGT, the binding signal is 1.04 fold enrichment (6-mer frequency, TF over GST control) with ERG; 1.1 fold enrichment (6-mer frequency, TF over GST control) with SPIB; 1.05 fold enrichment (6-mer frequency, TF over GST control) in the test with ETV5; 1 fold enrichment (6-mer frequency, TF over GST control) in the test with SPIC; 1.41 fold enrichment (6-mer frequency, TF over GST control) in the test with SPDEF; 1.04 fold enrichment (6-mer frequency, TF over GST control) in the test with ETV3.
Turning to GCGTAT, the binding signal is 1.04 fold enrichment (6-mer frequency, TF over GST control) in the test with ELK1; 1 fold enrichment (6-mer frequency, TF over GST control) in the test with GABPA; 1.03 fold enrichment (6-mer frequency, TF over GST control) with ERG; 1.11 fold enrichment (6-mer frequency, TF over GST control) with SPIB; 1.05 fold enrichment (6-mer frequency, TF over GST control) with ETV5; 1.07 fold enrichment (6-mer frequency, TF over GST control) with SPIC. In addition, the binding signal with ELF3 was 1.03 fold enrichment (6-mer frequency, TF over GST control); with ETV1, 1.05 fold enrichment (6-mer frequency, TF over GST control); in the test with ETV3L it was 1.02 fold enrichment (6-mer frequency, TF over GST control).
Take GTGCCC: the binding signal in the test with GABPA is 1.01 fold enrichment (6-mer frequency, TF over GST control); with ERG, 1.08 fold enrichment (6-mer frequency, TF over GST control); with SPI1, 1.07 fold enrichment (6-mer frequency, TF over GST control); in the test with ETV5, 1.08 fold enrichment (6-mer frequency, TF over GST control); in the test with ELF4 it was 1.03 fold enrichment (6-mer frequency, TF over GST control); in the test with ELK4, 1.07 fold enrichment (6-mer frequency, TF over GST control). The binding signal with ETV3L was 1 fold enrichment (6-mer frequency, TF over GST control); with ETV7 it was 1.01 fold enrichment (6-mer frequency, TF over GST control); with ETV6, 1 fold enrichment (6-mer frequency, TF over GST control).
